Bioassay records: PubChem BioAssay, several laboratories
CRFR2-BP antag = CRF-BP/CRF-R2 complex antagonism; inhibition, % at 11.8 µM; HEK293 CRF-R2/CRF-BP, CRF-induced calcium fluorescence; AID 588475; hit rate 0.59% among 350,000;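 active means inhibition of the ligand-induced calcium signal above about 50% at the single tested concentration, limit read from the data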
cardiac RTF act = cardiac RTF calcium sensitization. P19429+P45379. IANBD-labeled TnC RTF fluorescence at EC20 calcium; 0% EC20 calcium, 100% full calcium. activation, % at 7.2 µM. AID 493008. hit rate 0.24% among 340,000;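 active means activation above the mean over all tested compounds plus 3 SD, cut at about 30% in these data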;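 further: rise in fluorescence read as greater calcium sensitivity of cardiac thin filaments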
CRFR2-BP ag = agonists of human CRF-binding protein/CRF-R2 receptor complex. HEK293 CRF-R2/CRF-BP, calcium dye fluorescence (FLIPR); percent of saturating CRF peptide response. hit rate 0.46% among 350,000. AID 588473. activation, % at 13.2 µM;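 active means activation of at least 50%, plus an integration ratio under a set limit after plate pattern correction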
Myeloid diff 2 = promotes myeloid progenitor differentiation. ER-HoxA9 myeloid progenitors, lysozyme-GFP differentiation, flow cytometry. calls only at 10 µM. hit rate 1% among 360,000. AID 624256;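 active means normalized GFP-positive differentiation at or above the plate's own cutoff, the solvent-only control mean plus 3 SD; inconclusive means no clear call, values can overlap the other calls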;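 further: cells exposed to compound for four days before flow analysis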
Cardiac RTF inh = cardiac RTF calcium desensitization; IANBD-labeled cardiac RTF, Ca2+ fluorescence; hit rate 0.12% among 340,000; AID 493244; inhibition, % at 7.15 µM;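 active means inhibition above the mean inhibition of all tested compounds plus 3 SD, cut at about 17% in these data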;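 further: assay run at fixed EC70 calcium of 1.6 mM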
A number is an active result; ! = not confirmed by another sample. A selection: hits, their analogues and other compounds. The true share with any hit is near 2.2%.

`CC12CC[C@H]3[C@@H](CCC4(O)C[C@H](O)CCC34/C=N/NC(=O)c3ccc(O)cc3)C1(O)CCC2C1=CC(=O)OC1` (stereo partly drawn) gave CRFR2-BP antag inactive, cardiac RTF act inactive, CRFR2-BP ag inactive, Myeloid diff 2 inactive and Cardiac RTF inh inactive.
CC1CCCC(NC(=O)COC(=O)c2cn(C)c3ccccc23)C1C (stereo not drawn) was read as CRFR2-BP antag inactive, cardiac RTF act inactive, CRFR2-BP ag inactive, Myeloid diff 2 inactive and Cardiac RTF inh inactive.
CCOC(=O)c1cccc(C2=C(CNC(=O)c3ccc([N+](=O)[O-])cc3)[C@H]3CC[C@@H](C2)N3Cc2ccccc2)c1 was read as CRFR2-BP antag inactive, CRFR2-BP ag inactive and Myeloid diff 2 inactive.
`C[C@@H]1CN([C@@H](C)CO)C(=O)CCCn2nncc2CO[C@@H]1CN(C)C(=O)Oc1cccc2ccccc12` gave CRFR2-BP antag inactive, CRFR2-BP ag inactive and Myeloid diff 2 inactive.
For CCOCCCn1c(N)c(C(=O)Nc2sc3c(c2C(=O)OC)CCCC3)c2nc3ccccc3nc21 the results were CRFR2-BP antag inactive, cardiac RTF act 52.2, CRFR2-BP ag inactive, Myeloid diff 2 inactive and Cardiac RTF inh inactive.
`CNC1(c2ccc(F)cc2)CCCCC1` gave CRFR2-BP antag 87.6, cardiac RTF act inactive, CRFR2-BP ag inactive, Myeloid diff 2 inactive and Cardiac RTF inh inactive.
For CCCCC1(CCCC)C(=O)NC(=Nc2cccc(C)c2)NC1=O the results were CRFR2-BP antag 54.9, cardiac RTF act inactive, CRFR2-BP ag 88.6, Myeloid diff 2 inactive and Cardiac RTF inh inactive.
`CCOP(=O)(OCC)Oc1cc(C)c(N(C)C)c(C)c1` gave CRFR2-BP antag inactive, cardiac RTF act inactive, CRFR2-BP ag inactive, Myeloid diff 2 inactive and Cardiac RTF inh inactive.
Screening CN(c1ccccc1)P(=O)(N1CC1)N1CC1 returned CRFR2-BP antag 54.3, cardiac RTF act inactive, CRFR2-BP ag inactive, Myeloid diff 2 inactive and Cardiac RTF inh inactive.
For COc1ccc(OC)c(NC2=NCCS2)c1 the results were CRFR2-BP antag inactive, cardiac RTF act inactive, CRFR2-BP ag inactive, Myeloid diff 2 inactive and Cardiac RTF inh inactive.
Screening O=P1(c2ccccc2)Nc2ccccc2N1c1ccccc1 (stereo not drawn) returned CRFR2-BP antag inactive, cardiac RTF act inactive, CRFR2-BP ag inactive, Myeloid diff 2 inactive and Cardiac RTF inh inactive.
Screening Cc1ccccc1N1C(=O)NC(=O)/C(=C\c2ccc3c(c2)CCCN3Cc2ccccc2)C1=O returned CRFR2-BP antag inactive, cardiac RTF act inactive, CRFR2-BP ag 57.9, Myeloid diff 2 inactive and Cardiac RTF inh inactive.
`Cc1ncc([N+](=O)[O-])n1CCOC(N)=O` gave CRFR2-BP antag 67.3, cardiac RTF act inactive, CRFR2-BP ag inactive, Myeloid diff 2 inactive and Cardiac RTF inh inactive.
`CC1=C[C@@H]2c3cccc4[nH]cc(c34)C[C@H]2N(C)C1` gave CRFR2-BP antag inactive, cardiac RTF act 35.8, CRFR2-BP ag inactive, Myeloid diff 2 active and Cardiac RTF inh inactive.
Screening COc1cc2c(cc1OC)C13CCN4CC5=CCOC(CC(=O)O)C(C5CC41)C3N2 (stereo not drawn) returned CRFR2-BP antag inactive, cardiac RTF act inactive, CRFR2-BP ag inactive, Myeloid diff 2 inactive and Cardiac RTF inh inactive.
Screening CCN(CC)c1ccc(/C=C2\C(=O)NC(=S)N(c3ccc(OC)cc3OC)C2=O)o1 returned CRFR2-BP antag inactive, cardiac RTF act 76.1, CRFR2-BP ag inactive, Myeloid diff 2 active and Cardiac RTF inh inactive.
`Cc1ccc(OC(=O)N(C)C[C@H]2OCc3cnnn3CCCC(=O)N([C@@H](C)CO)C[C@H]2C)cc1` gave CRFR2-BP antag inactive, CRFR2-BP ag inactive and Myeloid diff 2 inactive.
O=C1NC(=O)N(Cc2ccco2)C(=O)/C1=C\c1cccn1CCOc1ccc(Cl)cc1 was read as CRFR2-BP antag inactive, cardiac RTF act inactive, CRFR2-BP ag inactive, Myeloid diff 2 active and Cardiac RTF inh inactive.
Screening COC(=O)N(c1ccccc1)P(=O)(Oc1ccccc1)Oc1ccccc1 returned CRFR2-BP antag inactive, cardiac RTF act inactive, CRFR2-BP ag inactive, Myeloid diff 2 inactive and Cardiac RTF inh inactive.
CN(C)c1ccc(/C=C/c2cc[n+](C)c3ccccc23)cc1 was read as CRFR2-BP antag inactive, cardiac RTF act inactive, CRFR2-BP ag inactive, Myeloid diff 2 inconclusive and Cardiac RTF inh inactive.
For Cc1cc(C)c(S(=O)(=O)N2Cc3ccccc3-n3nncc3C2)c(C)c1 the results were CRFR2-BP antag inactive, CRFR2-BP ag inactive and Myeloid diff 2 inactive.
COc1ccc(-c2ccc3c(c2)CN(C(=O)CCc2ccccc2)Cc2cnnn2-3)cc1 was read as Myeloid diff 2 inactive.
`COc1ccc(NC(=O)N2C[C@@H]3C[C@@H](C2)c2cccc(=O)n2C3)c(OC)c1` gave CRFR2-BP antag inactive, cardiac RTF act inactive, CRFR2-BP ag inactive, Myeloid diff 2 inactive and Cardiac RTF inh inactive.
Screening Nc1c2c(nc3ccccc13)CCN(Cc1ccccc1)C2 returned CRFR2-BP antag inactive, cardiac RTF act inactive, CRFR2-BP ag 68.8, Myeloid diff 2 inactive and Cardiac RTF inh inactive.
`Clc1cnc(Oc2ccc(Oc3ncc(Cl)cc3Cl)cc2)c(Cl)c1` gave CRFR2-BP antag 72.0, cardiac RTF act inactive, CRFR2-BP ag inactive, Myeloid diff 2 inactive and Cardiac RTF inh inactive.
For COC(=O)C1=C(c2ccc(OC(F)(F)F)cc2)C[C@@H]2CC[C@H]1N2C(=O)NCCOc1ccc(OC)cc1 the results were CRFR2-BP antag inactive, cardiac RTF act inactive, CRFR2-BP ag inactive, Myeloid diff 2 inactive and Cardiac RTF inh inactive.
O=C(O)C(O)(c1ccc(Cl)cc1)C1(O)CCCC1 (stereo not drawn) was read as CRFR2-BP antag inactive, CRFR2-BP ag inactive and Myeloid diff 2 inactive.
`CCC1C2CC3C4N(C)c5ccccc5C45CC(C2C5O)N3C1O` (stereo not drawn) gave Myeloid diff 2 inactive.
COC(=O)C(Cc1ccc(N(CCCl)CCCl)cc1)N=Cc1ccccc1O (stereo not drawn) was read as CRFR2-BP antag 66.9, cardiac RTF act inactive, CRFR2-BP ag inactive, Myeloid diff 2 inconclusive and Cardiac RTF inh inactive.
`COc1ccc(-n2c(/C=C/c3ccc(O)c(OC)c3)nc3ccccc3c2=O)cc1` gave CRFR2-BP antag inactive, cardiac RTF act inactive, CRFR2-BP ag inactive, Myeloid diff 2 active and Cardiac RTF inh inactive.
For N#CC1c2ccccc2-n2nncc2CN1S(=O)(=O)c1cc(Cl)cc(Cl)c1 (stereo not drawn) the results were CRFR2-BP antag inactive, cardiac RTF act inactive, CRFR2-BP ag inactive, Myeloid diff 2 inactive and Cardiac RTF inh inactive.
For O=C(Nc1cccc(Br)c1)c1c(O)c2c(n(Cc3ccccc3)c1=O)CCCC2 the results were CRFR2-BP antag inactive, CRFR2-BP ag inactive and Myeloid diff 2 active.
For CCN(CC)CCN=C(C)c1c(O)n(-c2ccccc2OC)c(=O)[nH]c1=O the results were CRFR2-BP antag 86.6, cardiac RTF act inactive, CRFR2-BP ag inactive, Myeloid diff 2 inactive and Cardiac RTF inh inactive.
